# DT40 TDP1 CPT – DT40-hTDP1 cell growth loss with CPT. Potency, µM (top dose mostly 46.2 µM), inactives show top-dose activity change, negative = growth inhibition, hits mostly inhibitors. chicken DT40 Tdp1-/-;hTDP1 cells + 20 nM CPT, ATP luminescence, 48 h. 420,000 compounds, 12% hits; note: potency is the fitted concentration of half-maximal effect; nearly all actives have a fitted effect of over 55% in size
#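 Chicken DT40 Tdp1-/- cells stably complemented with human TDP1 were seeded at 400 cells/well in medium containing 20 nM camptothecin, exposed to pin-transferred compounds, and grown at 37 °C for at least 48 hr. Viability was read as ATP luminescence.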
# HT1080 IDH1KD tx – kills HT-1080 cells with IDH1 knockdown. Potency, µM (titrated, usually from 46.1 µM), for inactives: at the top dose activity, negative = toxicity, usual class: cytotoxic. HT-1080 IDH1 knockdown viability, ATP luminescence, 48 h. AID 686971. 360,000 compounds, 2% hits;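 note: potency is the fitted concentration of half-maximal effect; 0% = DMSO wells and -100% = cell-free medium wells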
#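 Viability of IDH1-knockdown HT-1080 fibrosarcoma cells was assessed by CellTiter-Glo after 48 h at 37 °C with titrated compound; concentration-effect curves were classified by fit quality and response size.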
# IL1B secr inh – inhibitors of inflammasome signaling (IL-1 beta secretion); AID 743279; 360,000 compounds, 4.7% hits; THP-1 LPS/ATP IL-1B secretion, AlphaLISA, 16 h; active compounds read low; activity change, % at 57.5 µM; in the data active = activity change below about -50%; inconclusive = mostly about -30% to -49%
#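 Secreted IL-1B measured by AlphaLISA bead assay after 16 h compound exposure of THP-1 cells; compounds (final up to 57.5 uM) added 1 h before LPS (250 ng/mL) and ATP (1.25 mM) stimulation; lower signal means less secretion.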
# HT1080NT lethal – kills 2HG-producing HT-1080-NT fibrosarcoma cells; HT-1080-NT fibrosarcoma viability, CellTiter-Glo ATP luminescence, 48 h; Potency, µM (highest dose often 46.1 µM), for the others: top-dose activity, negative = less viability, most hits filed as cytotoxic; 360,000 compounds, 1.6% hits; AID 686970;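 note: NT is the 2HG producing partner of a matched IDH1 knockdown line; potency is the fitted concentration of half-maximal effect; 0% = DMSO-treated cells and -100% = media-only wells without cells; nearly all actives have a fitted effect of over 55% in size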
#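 A 48-hour cytotoxicity screen used HT-1080-NT cells plated 2 hours before compound delivery. ATP-based CellTiter-Glo luminescence measured viability, normalized to DMSO and no-cell controls.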
# ELG1 DNA repair – blocks ELG1-dependent DNA repair in HEK293T cells; HEK293T ELG1-luciferase reporter, luminescence, 16 h; DNA damage induced by 5-fluorouridine; 330,000 compounds, 2.3% hits; Potency, µM (doses to about 46.1 µM), for inactives: at the top dose activity change, negative = inhibition, most hits filed as inhibitors; note: potency is the fitted concentration of half-maximal effect; nearly all actives have a fitted effect of over 55% in size
#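 In this reporter screen, reduction of luminescence relative to DMSO vehicle indicated activity. Compounds and 5-fluorouridine were added together to 2,000 cells per well, incubated for 16 hr at 37 °C, then developed with ONE-Glo.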
# DT40 TDP1 no CPT – qHTS for Inhibitors of human tyrosyl-DNA phosphodiesterase 1 (TDP1): qHTS in cells in absence of CPT; 420,000 compounds, 15% hits; Potency, µM (series often up to 46.2 µM), inactives show at the highest dose activity change, negative = growth inhibition, actives largely listed as inhibitors; DT40 Tdp1-/- hTDP1 cells, no CPT, ATP luminescence, 48 h; note: potency is the fitted concentration of half-maximal effect; nearly all actives have a fitted effect of over 55% in size
#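 No-CPT arm: Tdp1-/-;hTDP1 DT40 cells (400/well) plus compounds, incubated ≥48 hr at 37 °C. Readout CellTiter-Glo luminescence.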
# An asterisk follows results filed as active; ? = inconclusive; . = not tested or not shown; [ ] = dose if it differs, or a comment. Most compounds without a hit are left out; they make up all but 19% or so of the library. Unless noted, calls come from the whole dose curve; as a rule, active = well fitted curve in the direction sought with a large enough effect; inconclusive = small, poorly fitted or top-dose-only effect, or another doubt; inactive = no such curve, though single readings can be large; an effect the other way counts as inactive or inconclusive. Unless noted, % is set by controls: 0 for no effect and ±100 for the full control effect.
SMILES,DT40 TDP1 CPT,HT1080 IDH1KD tx,IL1B secr inh,HT1080NT lethal,ELG1 DNA repair,DT40 TDP1 no CPT
COc1cc(C2c3cc4c(cc3C3OC(=O)C2C3CO)OCO4)cc(OC)c1OC (centres undefined),0.01µM*,0.016µM*,50,0.01µM*,.,0.016µM*
CC1CCN(c2ncnc3c2c(-c2ccccc2)cn3-c2ccc(Br)cc2)CC1,0%,.,.,.,.,14%
CCOc1cc(OCC)cc(C(=O)N2CCC[C@H]2C(=O)N2CCC[C@H]2C(=O)N(C)Cc2ccccc2)c1,6%,17%,17,21%,.,0.16µM*
CC(C)NC(=O)C1(C)CCN1C(=O)c1ccc(F)c(Cl)c1 (centres undefined),-12%,6%,13,11%,.,-15%
Cc1ccc(NC(=O)C2CCCN(S(=O)(=O)c3ccc(C)cc3)C2)cc1 (centres undefined),16µM*,.,.,.,.,16µM*
CCN1/C(=C\C(C)=O)Sc2ccc(OC)cc21,?,-2%,3,0%,23µM*,-26%
CN(C)CCCN(C(=O)c1ccc(C(=O)c2ccccc2)cc1)c1nc2ccc(F)cc2s1,?,-11%,-27,-18%,?,?
O=C(O)c1ccccc1C(=O)NNC(=O)C(c1ccccc1)c1ccccc1,-1%,15%,-19,6%,0%,16%
O=C(N/N=C/c1ccc2c(c1)OCO2)c1ccc(COCC(F)(F)C(F)F)cc1,-13%,1.3µM*,5,1µM*,-4%,1%
COCCN1C(=O)CN(S(C)(=O)=O)CC1(C)C(=O)Nc1ccc2c(c1)OCCO2 (centres undefined),7%,17%,-2,-2%,.,10%
Cc1occc1C(=O)N1CCN(c2ccccc2)CC1,-24%,5%,2,0%,1%,0%
O=C(CSc1nnc(COc2ccccc2)o1)NC1CC2CCC1C2 (centres undefined),-13%,0%,-22,5%,4%,1%
C[C@H]1CC[C@@H]2N(C1)C[C@H]1[C@@H]3C[C@H]4[C@@H](C/C(=N\O)[C@H]5C[C@@H](O)CC[C@@]54C)[C@@H]3CC[C@H]1[C@]2(C)O,10%[9.04 µM],.,.,.,.,-3%[9.04 µM]
C[C@H]1O[C@H](O[C@H]2[C@H](O)[C@@H](O)[C@@H](O[C@H]3[C@H](O)[C@@H](O)[C@H](O)O[C@@H]3CO)O[C@@H]2CO)[C@H](O)[C@@H](O)[C@@H]1N[C@H]1C=C(CO)[C@@H](O)[C@H](O)[C@H]1O,9%,.,.,.,.,11%
C=CCSc1nc2ccccc2n1S(=O)(=O)c1ccc(C)cc1,-11%,12%,18,11%,?,-27%
CN(CC(=O)Nc1ccc(F)cc1)C(=O)c1ccc(-c2ccc(F)cc2)o1,?,-15%,-8,-16%,.,21µM*
CCCCCCCCN1C(=O)[C@H](CC(=O)NCc2cccc(C(F)(F)F)c2)C[C@@]2(C(=O)OC)CCCCC=C12,21µM*,?,-55*,?,.,?
CCOC(=O)CC1COc2ccccc2N1C(=O)c1cccc([N+](=O)[O-])c1 (centres undefined),5%,-3%,37,-6%,-11%,?
O=C(Nc1ccc(F)cc1)N1CCc2ccccc2C1,-28%,-1%,-55*,10%,?,?
O=C(COC(=O)/C=C/c1ccc(S(=O)(=O)N2CCOCC2)cc1)NCc1ccc(F)cc1,3.7µM*,-12%,0,-13%,11%,12µM*
O=C(Cc1ccccc1)NCC(=O)OCC(=O)c1ccc([N+](=O)[O-])cc1,?,23%,-72*,1%,0%,?
COc1ccc(/C=C2\CCC(C3CCCC3)C2=O)cc1Cn1cccn1 (centres undefined),18µM*,-8%,-80*,-1%,-21%,?
Cc1cccc(S(=O)(=O)c2cn(Cc3ccccc3)c3cc(N4CCCC(C)C4)c(F)cc3c2=O)c1 (centres undefined),-36%,.,.,.,.,?
CC1(C)Cc2ccccc2-c2nnc(SCC(=O)Nc3ccc4c(c3)OCO4)n21,16µM*,-2%,?,1%,14%,?
COc1ccc(-c2cc(C(F)(F)F)nc(SCC(=O)NCCc3ccc(OC)c(OC)c3)n2)cc1,21µM*,.,.,.,.,21µM*

# Source: PubChem BioAssay
